This is an account of results in article PMC7862700, “An all-to-all approach to the identification of sequence-specific readers for epigenetic DNA modifications on cytosine”.

What all share (assay): DAPPL (digital affinity profiling via proximity ligation, sequencing); 10 mM Tris-HCl pH 7.5, 50 mM NaCl, 1 mM DTT, 4% glycerol, room temperature, 30 min; GST-TFs on glutathione beads, 16-mer random dsDNA library, 0.1% formaldehyde crosslink after washing; high values mean tight binding
One assay has as its target T1, FEV (Homo sapiens, UniProt Q99581 1-238).
T1 sequence: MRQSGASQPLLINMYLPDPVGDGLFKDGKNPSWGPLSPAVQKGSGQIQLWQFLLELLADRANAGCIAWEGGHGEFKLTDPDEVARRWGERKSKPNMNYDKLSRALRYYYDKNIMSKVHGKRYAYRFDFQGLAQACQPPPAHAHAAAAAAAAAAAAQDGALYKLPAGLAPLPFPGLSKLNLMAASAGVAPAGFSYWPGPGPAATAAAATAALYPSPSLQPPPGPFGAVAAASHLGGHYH
Conditions: protein: recombinant; tags: N-terminal GST; dsDNA, one strand shown. The method, boiled down:
(§1)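 Human transcription factors carrying a GST fusion were produced in yeast, bound to glutathione beads, tagged with DNA barcodes and pooled together with a tag-only sample. Each pool was held with 200 nmole of a random double-stranded 16-mer DNA library in Tris/NaCl/DTT/glycerol buffer for 30 min at room temperature, then washed, crosslinked in 0.1% formaldehyde, proximity-ligated with BsaI/T4 ligase (1 h, 37 °C), PCR-amplified and sequenced on an Illumina NextSeq500. Binding signal is the read frequency of each hexamer for a given factor divided by its frequency in the tag-only sample.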

Another assay concerns the target ETV5 (Homo sapiens, UniProt P41161 1-510). Particulars: protein: recombinant; tags: N-terminal GST; dsDNA, one strand shown. The procedure, abridged: as §1
In a further assay the target is HSF1 (Homo sapiens, UniProt Q00613 1-529). Particulars: protein: recombinant; tags: N-terminal GST; chain copies: 3; dsDNA, one strand shown. The method, boiled down: as §1
In the next assay the target is T2, SPIC (Homo sapiens, UniProt Q8N5J4 1-248).
T2 sequence: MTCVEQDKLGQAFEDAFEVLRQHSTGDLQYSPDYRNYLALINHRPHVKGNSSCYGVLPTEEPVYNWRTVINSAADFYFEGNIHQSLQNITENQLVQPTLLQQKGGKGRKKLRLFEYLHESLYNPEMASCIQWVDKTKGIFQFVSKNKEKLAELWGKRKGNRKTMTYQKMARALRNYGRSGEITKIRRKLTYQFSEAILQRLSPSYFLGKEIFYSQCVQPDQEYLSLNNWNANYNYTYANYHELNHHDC
Conditions: protein: recombinant; tags: N-terminal GST; dsDNA, one strand shown. The method, boiled down:
as §1

A further assay addresses ELF4 (Homo sapiens, UniProt Q99607 1-663). Conditions: protein: recombinant; tags: N-terminal GST; dsDNA, one strand shown. The method, boiled down:
as §1

A further assay deals with T3, ELK4 (Homo sapiens, UniProt P28324-2 1-405).
T3 sequence: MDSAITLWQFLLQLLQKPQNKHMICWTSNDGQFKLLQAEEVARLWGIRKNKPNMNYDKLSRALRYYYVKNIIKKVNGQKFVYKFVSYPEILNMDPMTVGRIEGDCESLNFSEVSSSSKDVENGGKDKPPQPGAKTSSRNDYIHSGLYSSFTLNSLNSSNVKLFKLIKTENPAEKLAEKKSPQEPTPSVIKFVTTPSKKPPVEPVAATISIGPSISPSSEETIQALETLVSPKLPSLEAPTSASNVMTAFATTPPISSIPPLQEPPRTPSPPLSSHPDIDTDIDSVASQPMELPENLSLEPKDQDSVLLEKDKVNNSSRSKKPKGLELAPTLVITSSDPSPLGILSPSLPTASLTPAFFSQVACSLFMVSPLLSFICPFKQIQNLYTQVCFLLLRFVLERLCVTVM
Conditions: protein: recombinant; tags: N-terminal GST; dsDNA, one strand shown. The procedure, abridged:
as §1

For a further assay, the target named is T4, ETV2 (Homo sapiens, UniProt O00321 1-342).
T4 sequence: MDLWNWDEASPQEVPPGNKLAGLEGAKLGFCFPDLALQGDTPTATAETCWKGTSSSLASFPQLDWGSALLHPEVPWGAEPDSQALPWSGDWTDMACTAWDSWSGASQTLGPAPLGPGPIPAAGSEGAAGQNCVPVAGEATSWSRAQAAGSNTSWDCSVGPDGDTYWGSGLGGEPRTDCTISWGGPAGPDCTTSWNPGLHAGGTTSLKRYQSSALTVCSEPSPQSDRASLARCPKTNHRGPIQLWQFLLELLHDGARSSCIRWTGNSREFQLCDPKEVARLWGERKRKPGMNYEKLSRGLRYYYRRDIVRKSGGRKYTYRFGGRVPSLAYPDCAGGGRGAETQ
Conditions: protein: recombinant; tags: N-terminal GST; dsDNA, one strand shown. The method, boiled down: as §1

A further assay concerns the target T5, ELF3 (Homo sapiens, UniProt P78545 1-371).
T5 sequence: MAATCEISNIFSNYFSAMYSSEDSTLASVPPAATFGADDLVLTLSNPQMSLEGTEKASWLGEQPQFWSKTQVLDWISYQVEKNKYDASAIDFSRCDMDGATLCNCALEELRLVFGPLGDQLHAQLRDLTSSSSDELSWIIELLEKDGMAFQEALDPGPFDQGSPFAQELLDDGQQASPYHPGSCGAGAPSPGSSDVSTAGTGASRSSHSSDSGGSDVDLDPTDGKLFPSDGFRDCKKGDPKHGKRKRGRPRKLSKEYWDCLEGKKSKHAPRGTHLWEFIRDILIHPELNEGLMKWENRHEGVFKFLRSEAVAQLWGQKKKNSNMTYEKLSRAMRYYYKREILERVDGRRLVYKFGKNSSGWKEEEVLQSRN
Particulars: protein: recombinant; tags: N-terminal GST; dsDNA, one strand shown. The procedure, abridged: as §1

For a further assay, the target named is CRX (Homo sapiens, UniProt O43186 1-299). Conditions: protein: recombinant; tags: N-terminal GST; dsDNA, one strand shown. The procedure, abridged:
as §1

The target of the next assay is ETV1 (Homo sapiens, UniProt P50549 1-477). Particulars: protein: recombinant; tags: N-terminal GST; dsDNA, one strand shown. The method, boiled down: as §1
For another assay, the target named is T6, ERF (Homo sapiens, UniProt P50548 1-548).
T6 sequence: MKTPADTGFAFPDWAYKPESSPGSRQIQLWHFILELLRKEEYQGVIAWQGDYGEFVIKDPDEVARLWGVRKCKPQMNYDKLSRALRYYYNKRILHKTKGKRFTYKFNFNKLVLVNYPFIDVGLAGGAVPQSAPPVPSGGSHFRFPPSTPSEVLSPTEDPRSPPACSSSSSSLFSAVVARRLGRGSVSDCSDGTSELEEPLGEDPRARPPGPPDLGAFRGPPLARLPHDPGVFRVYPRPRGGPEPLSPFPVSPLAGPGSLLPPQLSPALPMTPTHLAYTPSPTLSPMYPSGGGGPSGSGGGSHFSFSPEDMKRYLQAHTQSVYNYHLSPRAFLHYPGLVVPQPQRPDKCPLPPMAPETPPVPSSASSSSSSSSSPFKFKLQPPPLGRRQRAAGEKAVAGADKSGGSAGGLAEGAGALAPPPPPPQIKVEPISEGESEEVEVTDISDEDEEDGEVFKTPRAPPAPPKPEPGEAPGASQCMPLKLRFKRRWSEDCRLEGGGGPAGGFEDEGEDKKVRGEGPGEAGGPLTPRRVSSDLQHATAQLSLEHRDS
Conditions: protein: recombinant; tags: N-terminal GST; dsDNA, one strand shown. The method, boiled down:
as §1

The target of the next assay is T7, ETV3L (Homo sapiens, UniProt Q6ZN32 1-361).
T7 sequence: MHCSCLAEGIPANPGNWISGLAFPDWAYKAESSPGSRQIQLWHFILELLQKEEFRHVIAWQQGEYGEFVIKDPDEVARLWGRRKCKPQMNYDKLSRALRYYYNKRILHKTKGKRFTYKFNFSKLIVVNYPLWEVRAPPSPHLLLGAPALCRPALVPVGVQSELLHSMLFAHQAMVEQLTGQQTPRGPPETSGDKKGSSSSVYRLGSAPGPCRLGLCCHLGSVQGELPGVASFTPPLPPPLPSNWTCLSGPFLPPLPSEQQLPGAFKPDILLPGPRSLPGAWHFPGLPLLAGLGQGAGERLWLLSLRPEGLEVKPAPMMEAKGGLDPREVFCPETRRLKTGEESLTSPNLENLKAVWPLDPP
Conditions: protein: recombinant; tags: N-terminal GST; dsDNA, one strand shown. The method, boiled down: as §1

The target of a further assay is T8, ETS2 (Homo sapiens, UniProt P15036 1-469).
T8 sequence: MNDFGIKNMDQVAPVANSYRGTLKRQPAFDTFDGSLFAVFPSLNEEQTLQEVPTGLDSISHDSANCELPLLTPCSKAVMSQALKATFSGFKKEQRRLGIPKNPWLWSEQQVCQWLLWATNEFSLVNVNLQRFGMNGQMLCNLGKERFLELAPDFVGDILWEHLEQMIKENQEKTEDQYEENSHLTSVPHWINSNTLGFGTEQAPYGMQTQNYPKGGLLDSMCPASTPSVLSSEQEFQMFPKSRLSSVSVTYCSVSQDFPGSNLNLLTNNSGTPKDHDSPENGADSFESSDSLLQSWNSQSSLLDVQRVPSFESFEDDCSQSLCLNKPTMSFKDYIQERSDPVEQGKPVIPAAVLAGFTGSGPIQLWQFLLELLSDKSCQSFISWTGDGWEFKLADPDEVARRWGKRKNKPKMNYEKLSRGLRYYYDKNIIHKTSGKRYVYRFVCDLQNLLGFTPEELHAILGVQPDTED
Particulars: protein: recombinant; tags: N-terminal GST; dsDNA, one strand shown. The procedure, abridged: as §1

The target of a further assay is T9, SPDEF (Homo sapiens, UniProt O95238 1-335).
T9 sequence: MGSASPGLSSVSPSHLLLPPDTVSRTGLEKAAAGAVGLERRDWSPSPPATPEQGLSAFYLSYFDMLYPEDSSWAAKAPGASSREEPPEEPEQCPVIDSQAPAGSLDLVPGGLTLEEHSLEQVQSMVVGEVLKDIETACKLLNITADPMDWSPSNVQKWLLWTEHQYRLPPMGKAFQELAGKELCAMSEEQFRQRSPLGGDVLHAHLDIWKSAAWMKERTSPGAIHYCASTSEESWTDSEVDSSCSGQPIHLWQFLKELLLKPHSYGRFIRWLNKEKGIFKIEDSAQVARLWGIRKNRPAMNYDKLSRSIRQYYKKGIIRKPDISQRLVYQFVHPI
Conditions: protein: recombinant; tags: N-terminal GST; dsDNA, one strand shown. The method, boiled down:
as §1

The target in a further assay is T10, ETV7 (Homo sapiens, UniProt Q9Y603 1-341).
T10 sequence: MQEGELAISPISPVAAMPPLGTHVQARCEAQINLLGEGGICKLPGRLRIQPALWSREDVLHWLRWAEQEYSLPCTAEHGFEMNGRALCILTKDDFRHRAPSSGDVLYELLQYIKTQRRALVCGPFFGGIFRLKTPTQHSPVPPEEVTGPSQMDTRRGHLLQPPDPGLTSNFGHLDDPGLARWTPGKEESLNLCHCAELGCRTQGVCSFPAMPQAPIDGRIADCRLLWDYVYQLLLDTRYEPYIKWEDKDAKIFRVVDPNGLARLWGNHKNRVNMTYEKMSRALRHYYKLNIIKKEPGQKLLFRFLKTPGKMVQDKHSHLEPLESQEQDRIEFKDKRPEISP
Particulars: protein: recombinant; tags: N-terminal GST; dsDNA, one strand shown. The procedure, abridged:
as §1

The target of a further assay is T11, ELF5 (Homo sapiens, UniProt Q9UKW6-2 1-255).
T11 sequence: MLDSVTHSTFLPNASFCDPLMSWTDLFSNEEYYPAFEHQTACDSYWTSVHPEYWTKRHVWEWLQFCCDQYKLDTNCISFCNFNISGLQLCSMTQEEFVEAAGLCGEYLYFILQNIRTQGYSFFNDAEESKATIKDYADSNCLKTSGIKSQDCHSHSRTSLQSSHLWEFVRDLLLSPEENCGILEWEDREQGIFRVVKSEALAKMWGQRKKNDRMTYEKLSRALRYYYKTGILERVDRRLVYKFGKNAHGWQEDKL
Conditions: protein: recombinant; tags: N-terminal GST; dsDNA, one strand shown. The method, boiled down:
as §1

A further assay concerns the target T12, ETV3 (Homo sapiens, UniProt P41162-2 1-143).
T12 sequence: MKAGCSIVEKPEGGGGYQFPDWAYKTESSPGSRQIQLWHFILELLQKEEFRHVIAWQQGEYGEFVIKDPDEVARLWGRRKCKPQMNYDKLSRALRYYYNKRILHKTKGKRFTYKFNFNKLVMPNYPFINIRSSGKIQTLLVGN
Conditions: protein: recombinant; tags: N-terminal GST; dsDNA, one strand shown. The procedure, abridged: as §1

The target of a further assay is ETV6 (Homo sapiens, UniProt P41212 1-452). Particulars: protein: recombinant; tags: N-terminal GST; dsDNA, one strand shown. The procedure, abridged:
as §1

Chain of CRX (O43186 whole entry): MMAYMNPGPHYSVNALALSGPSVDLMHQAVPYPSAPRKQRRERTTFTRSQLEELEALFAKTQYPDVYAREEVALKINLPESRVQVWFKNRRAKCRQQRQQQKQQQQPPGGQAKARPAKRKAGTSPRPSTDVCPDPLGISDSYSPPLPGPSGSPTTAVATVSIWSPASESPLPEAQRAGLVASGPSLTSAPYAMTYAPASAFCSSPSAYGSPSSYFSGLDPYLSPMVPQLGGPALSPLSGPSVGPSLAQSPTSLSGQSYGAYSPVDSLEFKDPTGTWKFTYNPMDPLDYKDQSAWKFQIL
Chain of ELF4 (Q99607 whole entry): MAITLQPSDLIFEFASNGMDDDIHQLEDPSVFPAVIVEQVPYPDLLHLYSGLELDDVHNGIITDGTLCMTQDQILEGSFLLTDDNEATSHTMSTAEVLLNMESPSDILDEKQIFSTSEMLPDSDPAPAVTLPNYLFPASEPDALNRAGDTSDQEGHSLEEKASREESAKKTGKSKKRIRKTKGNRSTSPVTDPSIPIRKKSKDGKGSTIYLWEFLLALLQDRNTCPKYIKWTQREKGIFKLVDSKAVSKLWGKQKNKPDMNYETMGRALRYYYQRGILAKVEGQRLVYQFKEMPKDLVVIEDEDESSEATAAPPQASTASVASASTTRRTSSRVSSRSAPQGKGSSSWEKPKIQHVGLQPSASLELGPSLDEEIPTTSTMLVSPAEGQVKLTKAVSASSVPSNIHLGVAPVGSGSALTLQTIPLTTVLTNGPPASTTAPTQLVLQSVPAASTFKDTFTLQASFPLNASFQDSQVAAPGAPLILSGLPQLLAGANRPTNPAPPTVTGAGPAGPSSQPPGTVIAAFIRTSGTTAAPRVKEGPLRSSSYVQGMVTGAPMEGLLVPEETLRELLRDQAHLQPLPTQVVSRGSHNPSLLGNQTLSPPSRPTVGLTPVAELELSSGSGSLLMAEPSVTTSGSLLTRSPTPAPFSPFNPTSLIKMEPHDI
Chain of ETV5 (P41161 whole entry): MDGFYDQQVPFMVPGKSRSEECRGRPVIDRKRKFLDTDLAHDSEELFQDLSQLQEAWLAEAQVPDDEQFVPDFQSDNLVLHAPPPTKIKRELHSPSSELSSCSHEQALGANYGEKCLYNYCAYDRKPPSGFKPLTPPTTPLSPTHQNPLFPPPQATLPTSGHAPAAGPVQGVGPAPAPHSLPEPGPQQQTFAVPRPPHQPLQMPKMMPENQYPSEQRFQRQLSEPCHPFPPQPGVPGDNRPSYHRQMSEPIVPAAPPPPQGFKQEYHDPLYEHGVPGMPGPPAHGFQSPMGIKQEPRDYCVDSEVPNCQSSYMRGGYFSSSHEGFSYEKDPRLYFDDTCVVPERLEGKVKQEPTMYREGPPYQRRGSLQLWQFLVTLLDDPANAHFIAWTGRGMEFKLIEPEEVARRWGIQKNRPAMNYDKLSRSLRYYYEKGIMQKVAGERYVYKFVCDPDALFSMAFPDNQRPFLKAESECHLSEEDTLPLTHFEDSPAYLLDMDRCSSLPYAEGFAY
Chain of HSF1 (Q00613 whole entry): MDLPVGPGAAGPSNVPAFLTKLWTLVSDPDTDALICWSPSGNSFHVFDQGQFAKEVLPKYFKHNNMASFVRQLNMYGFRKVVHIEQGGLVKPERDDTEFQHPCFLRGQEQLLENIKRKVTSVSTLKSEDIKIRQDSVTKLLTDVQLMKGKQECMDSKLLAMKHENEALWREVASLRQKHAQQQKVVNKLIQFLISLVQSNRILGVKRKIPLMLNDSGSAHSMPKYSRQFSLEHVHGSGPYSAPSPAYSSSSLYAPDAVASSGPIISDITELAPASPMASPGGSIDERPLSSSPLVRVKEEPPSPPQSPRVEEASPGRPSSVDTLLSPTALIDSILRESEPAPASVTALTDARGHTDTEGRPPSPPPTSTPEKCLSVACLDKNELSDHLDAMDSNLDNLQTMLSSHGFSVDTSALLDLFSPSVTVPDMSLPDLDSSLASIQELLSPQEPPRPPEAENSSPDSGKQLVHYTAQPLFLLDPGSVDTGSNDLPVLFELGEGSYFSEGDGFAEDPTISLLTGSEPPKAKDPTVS
Chain of ETV1 (P50549 whole entry): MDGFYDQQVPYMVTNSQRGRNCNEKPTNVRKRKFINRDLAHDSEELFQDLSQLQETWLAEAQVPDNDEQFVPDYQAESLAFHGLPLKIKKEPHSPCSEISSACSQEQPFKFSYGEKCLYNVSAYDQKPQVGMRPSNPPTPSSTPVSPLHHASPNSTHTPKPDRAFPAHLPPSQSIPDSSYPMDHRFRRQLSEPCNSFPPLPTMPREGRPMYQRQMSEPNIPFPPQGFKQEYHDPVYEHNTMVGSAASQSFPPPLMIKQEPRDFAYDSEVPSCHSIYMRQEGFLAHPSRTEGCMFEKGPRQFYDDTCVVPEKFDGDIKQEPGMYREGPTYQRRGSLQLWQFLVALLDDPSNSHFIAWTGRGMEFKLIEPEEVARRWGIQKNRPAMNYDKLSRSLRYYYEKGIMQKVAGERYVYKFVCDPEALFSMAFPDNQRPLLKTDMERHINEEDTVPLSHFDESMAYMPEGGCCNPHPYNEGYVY
Chain of ETV6 (P41212 whole entry): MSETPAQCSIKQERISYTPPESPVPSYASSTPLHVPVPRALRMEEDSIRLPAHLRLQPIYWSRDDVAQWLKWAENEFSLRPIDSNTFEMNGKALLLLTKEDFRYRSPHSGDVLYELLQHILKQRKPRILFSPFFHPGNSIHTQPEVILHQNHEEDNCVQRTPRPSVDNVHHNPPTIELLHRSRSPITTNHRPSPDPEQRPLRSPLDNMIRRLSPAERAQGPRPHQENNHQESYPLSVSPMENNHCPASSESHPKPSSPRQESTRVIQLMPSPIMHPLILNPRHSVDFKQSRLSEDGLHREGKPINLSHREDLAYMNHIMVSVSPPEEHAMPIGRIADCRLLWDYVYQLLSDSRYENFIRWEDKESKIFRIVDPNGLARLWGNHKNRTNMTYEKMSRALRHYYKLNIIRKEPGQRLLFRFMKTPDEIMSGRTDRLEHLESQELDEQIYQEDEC

Consider CTGTCT, for which the binding signal in the assay with FEV was 1.42 fold enrichment (6-mer frequency, TF over GST control); with ETV5, 1.4 fold enrichment (6-mer frequency, TF over GST control); with HSF1 it was 1.22 fold enrichment (6-mer frequency, TF over GST control); with SPIC, 1.56 fold enrichment (6-mer frequency, TF over GST control); with ELF4 it was 1.38 fold enrichment (6-mer frequency, TF over GST control); in the assay with ELK4, 1.46 fold enrichment (6-mer frequency, TF over GST control). Also, the binding signal was 1.26 fold enrichment (6-mer frequency, TF over GST control) with ETV2; 1.47 fold enrichment (6-mer frequency, TF over GST control) with ELF3; 1.09 fold enrichment (6-mer frequency, TF over GST control) with CRX; 1.4 fold enrichment (6-mer frequency, TF over GST control) with ETV1; 1.37 fold enrichment (6-mer frequency, TF over GST control) with ERF; 1.37 fold enrichment (6-mer frequency, TF over GST control) with ETV3L. In addition, the binding signal with ETS2 was 1.4 fold enrichment (6-mer frequency, TF over GST control); in the assay with SPDEF it was 1.44 fold enrichment (6-mer frequency, TF over GST control); with ETV7, 1.53 fold enrichment (6-mer frequency, TF over GST control); with ELF5, 1.28 fold enrichment (6-mer frequency, TF over GST control); with ETV3 it was 1.45 fold enrichment (6-mer frequency, TF over GST control); with ETV6 it was 1.32 fold enrichment (6-mer frequency, TF over GST control).
